Results as given in PubChem BioAssay AID861 (The Scripps Research Institute Molecular Screening Center, 2007).
The campaign covered roughly 200,000 compounds. About 360 (0.18%) were called active. The entries come from a sample that favours actives as a whole. Unmarked numbers belong to inactive results. Rule as the data show it: active = inhibition above about 25%; inactive = the rest.

These compounds were tested against Toll-like receptor 4 (Homo sapiens) + Myeloid differentiation primary response protein MyD88 (Homo sapiens) (UniProt O00206+Q99836) (assay: inhibitors of TLR4-MyD88 association in cells, primary screen, cell-based, HeLa CL3-4, BLA complementation, FRET ratio (AID 861;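 also: 0% = vehicle and 100% = reference inhibitor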)). Conditions: HeLa CL3-4 TLR4/MyD88 BLA complementation, at 8.4 µM, stronger effect = higher value.
Toll-like receptor 4 (Homo sapiens) + Myeloid differentiation primary response protein MyD88 (Homo sapiens), sequence (O00206 whole entry, looked up): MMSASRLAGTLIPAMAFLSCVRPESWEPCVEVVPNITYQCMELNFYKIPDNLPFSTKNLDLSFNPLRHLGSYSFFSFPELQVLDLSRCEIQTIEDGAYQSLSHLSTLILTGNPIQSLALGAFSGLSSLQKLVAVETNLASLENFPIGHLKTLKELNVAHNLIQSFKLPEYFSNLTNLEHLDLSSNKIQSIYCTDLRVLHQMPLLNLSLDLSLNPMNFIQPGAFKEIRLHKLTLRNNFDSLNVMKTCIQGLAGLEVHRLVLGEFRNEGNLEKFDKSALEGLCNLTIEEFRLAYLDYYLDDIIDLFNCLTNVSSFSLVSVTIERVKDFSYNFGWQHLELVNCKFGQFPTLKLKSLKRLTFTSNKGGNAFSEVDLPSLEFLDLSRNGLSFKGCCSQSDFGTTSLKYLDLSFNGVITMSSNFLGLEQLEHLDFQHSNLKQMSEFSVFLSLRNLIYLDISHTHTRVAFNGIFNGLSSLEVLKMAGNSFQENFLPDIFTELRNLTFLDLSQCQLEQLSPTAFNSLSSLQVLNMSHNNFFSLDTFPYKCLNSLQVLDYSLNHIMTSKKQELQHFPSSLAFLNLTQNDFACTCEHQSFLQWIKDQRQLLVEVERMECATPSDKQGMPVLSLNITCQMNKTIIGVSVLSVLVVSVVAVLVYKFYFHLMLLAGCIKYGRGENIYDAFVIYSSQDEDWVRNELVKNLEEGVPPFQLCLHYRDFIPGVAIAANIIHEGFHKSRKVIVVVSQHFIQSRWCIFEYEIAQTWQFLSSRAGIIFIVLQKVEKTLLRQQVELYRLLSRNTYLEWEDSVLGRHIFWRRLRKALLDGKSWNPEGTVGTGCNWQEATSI
Toll-like receptor 4 (Homo sapiens) + Myeloid differentiation primary response protein MyD88 (Homo sapiens), sequence (Q99836 whole entry, looked up): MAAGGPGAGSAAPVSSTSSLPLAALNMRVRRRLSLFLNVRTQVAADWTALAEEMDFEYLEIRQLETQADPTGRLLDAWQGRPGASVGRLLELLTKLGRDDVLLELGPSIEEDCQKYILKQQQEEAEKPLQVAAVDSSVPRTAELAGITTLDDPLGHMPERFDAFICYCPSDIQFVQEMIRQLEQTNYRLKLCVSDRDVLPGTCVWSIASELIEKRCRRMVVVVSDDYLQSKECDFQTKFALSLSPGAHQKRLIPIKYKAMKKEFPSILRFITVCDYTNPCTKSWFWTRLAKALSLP

| Structure (SMILES) | inhibition |
| --- | --- |
| CC(Oc1ccc(Br)cc1Br)C(=O)NC1CCCC1 (stereo not drawn) | -3.01% |
| COC(=O)C1=NN(c2ccccc2)C2C(=O)N(c3ccccc3OC)C(=O)C12 (stereo not drawn) | 0.17% |
| CCOC(=O)c1c(N)sc(C(C)=O)c1C | 1.12% |
| CC(=O)Nc1ccc(S(=O)(=O)NC(C)C(=O)OCC(=O)NC2CCCC2)cc1 (stereo not drawn) | -2.35% |
| CCn1c2ccccc2c2cc(NC(=O)C/C(C)=N/NC(=O)c3ccccc3N)ccc21 | -6.09% |
| Cc1ccc(Nc2c(F)c(F)c(F)c(F)c2C(=O)O)c(C)c1 | -9.32% |
| COc1ccc(F)c(-c2nc(CN3CCC(c4ccccc4)CC3)c(C)o2)c1 | -6.39% |
| Cn1cc(CN2CCC(C(O)CCc3ccccc3)CC2)c(-c2ccccc2F)n1 (stereo not drawn) | -13.8% |
| Cc1cc(C)c2c(n1)sc1c(=O)n(-c3ccccc3)c(=O)[nH]c12 | 13.9% |
| CN(c1ccccc1)c1nc(N)c([N+](=O)[O-])c(NCc2ccco2)n1 | -1.5% |
| CCc1cccc(NC(=O)CCC(=O)O)c1 | -11% |
| COC(=O)Cc1cc(=O)n(-c2nc3ccccc3s2)[nH]1 | 25.2% (active) |
| O=C(Cn1nnc(-c2ccccc2)n1)N/N=C/c1ccc(-c2ccc(Cl)cc2)o1 | 8.21% |
| Cc1cccc(C(=O)NC(=S)N2CCN(c3ccc([N+](=O)[O-])cc3)CC2)c1 | -12.6% |
| Cc1ccccc1OCCOc1ccc([N+](=O)[O-])cc1/C=N/n1cnnc1 | -17.5% |
| CC/S(CC1CC1(Cl)Cl)=N\S(=O)(=O)c1ccc(C)cc1 (stereo not drawn) | -3.44% |
| Cc1cccc(C)c1NC(=O)C1CCCN1C(=O)OC(C)(C)C (stereo not drawn) | -1.58% |
| COc1cc(C(=O)N[C@@H](C)C(=O)NCc2ccco2)cc(OC)c1OC | 5.84% |
| CC(=O)c1cc(C#N)c(N2CCCCC2)nc1C | 7.39% |
| S=c1[nH]nc(-c2ccccc2)n1/N=C/c1c[nH]c2ccccc12 | -1.22% |
| COc1ccc(C2OCC3(CO2)SC(=O)NC3=O)cc1OC (stereo not drawn) | 6.58% |

| Structure (SMILES) | inhibition |
| --- | --- |
| Oc1ccccc1C=NC1CCCCC1N=Cc1ccccc1O (stereo not drawn) | -2.31% |
| C/C=C/c1ccc(OCCOc2ccc(C=O)cc2OC)c(OC)c1 | -6.21% |
| Cc1nnc(-c2ccc(Oc3ccc(C)c(C)c3)c([N+](=O)[O-])c2)o1 | 2.54% |
| CCCCN(C(=O)COc1ccc(NC(C)=O)cc1)C1CCS(=O)(=O)C1 (stereo not drawn) | 5.19% |
| N#CC1(NC(=O)COc2ccc3oc4ccccc4c3c2)CCCCC1 | -7.56% |
| Cc1cccc(C(=O)N2CCc3c([nH]c4ccccc34)C2CC(C)C)n1 (stereo not drawn) | -16.4% |
| CC1(c2ccccc2)CC(C)(C)N(C(=O)c2cc([N+](=O)[O-])cc([N+](=O)[O-])c2)c2ccccc21 (stereo not drawn) | -16.2% |
| CC1=NN(c2ccccc2)C(=O)C1C(=O)c1ccc([N+](=O)[O-])cc1 (stereo not drawn) | 1.28% |
| COc1cccc(/C=C(/CC(=O)Nc2ccc(N3CCOCC3)cc2)c2nc3ccccc3s2)c1 | 5.83% |
| CCOC(=O)c1[nH]cnc1C(=O)Nc1ccccc1C | 4.26% |
| CSc1ccc(/C=N/N2CCN(Cc3ccccc3Cl)CC2)cc1 | 8.51% |
| CCCCCCCCn1c2c(c(=N)c3c1CCC3)CCCC2 | 28.8% (active) |
| C[n+]1ccc(/C=C/c2c[nH]c3ccccc23)cc1 | 35.4% (active) |
| COc1ccc(C2CC(c3cccs3)=NN2c2ccccc2)cc1 (stereo not drawn) | 0.51% |
| CCOc1ccc(N2C(=O)/C(=C/c3ccc(C)o3)N(C)C2=S)cc1 | -6.16% |
| CCOC(=O)CSc1nc(C)cc2c1C(=O)OC2 | 8.27% |
| CCCCN(CC)C(=O)c1ccc2c(c1)OCO2 | -2.02% |
| CC(C)(C)NC(=O)NC(=O)COC(=O)Cc1ccc(Cl)cc1Cl | 16.8% |
| Cc1nccn1CCCNC(=O)CC1C(=O)NCCN1Cc1ccc(Cl)c(F)c1 (stereo not drawn) | -15.6% |
| COc1ccc(-c2onc(C)c2-c2ccc3c(c2)OCCO3)c(O)c1 | 1.48% |
| CCn1c(SCc2cc(=O)n3ccsc3n2)nc2ccccc21 | -21.4% |

| Structure (SMILES) | inhibition |
| --- | --- |
| Cc1ccnc2nc(C(=O)OCC(=O)N(CC(C)C)CC(C)C)nn12 | -2.14% |
| Cc1nc(N=C(N)N)nc2c(C)cccc12 | -6.85% |
| COc1cc(CN2CCNC(=O)C2CC(=O)NCCc2ncccc2C)cc(OC)c1 (stereo not drawn) | -11.2% |
| COc1ccc(S(=O)(=O)N2CN(CCc3ccc(OC)c(OC)c3)c3nc4ccccc4nc32)cc1 | 3.83% |
| COc1cc(NC(=S)N2CCCC(C)C2)cc(OC)c1OC (stereo not drawn) | 6.42% |
| CCO/C=C1\C(=O)N(c2ccc(OCC)cc2)C(=O)c2ccccc21 | 5.91% |
| CC(Sc1nc2c([nH]c3ccccc32)c(=O)n1C)c1ccccc1 (stereo not drawn) | 8.9% |
| COc1ccccc1CC(=O)Nc1ccc(F)cc1F | -14.3% |
| CCN(CC(=O)NC1CCS(=O)(=O)C1)S(=O)(=O)c1ccccc1 (stereo not drawn) | 1.44% |
| Cc1cc(C)cc(OCC(=O)NCc2cc(C)nc3ccccc23)c1 | 8.6% |
| O=C(Nc1ccccc1Cl)c1ccc2nsnc2c1 | 7.26% |
| Cc1ccc(C)c(NC(=O)CCC(=O)N/N=C2/CC(=O)CC(C)(C)C2)c1 | 6.45% |
| O=C(CN1CCCCC1)Nc1ccccc1Cl | -3.05% |
| CCOc1ccc(-c2n[nH]c(=S)n2/N=C/c2cc3c(cc2[N+](=O)[O-])OCO3)cc1 | -2.5% |
| CC(=O)C1C(c2ccc(Cl)cc2)c2c(n[nH]c2C)CC1(C)O (stereo not drawn) | -3.07% |
| O=C(CN1CCCC1)N1CCN(c2ccccc2)CC1 | -1.74% |
| O=C(Cc1csc(Nc2nc(=S)[nH]c3ccccc23)n1)NCCCN1CCN(c2cccc(Cl)c2)CC1 | -1.51% |
| CC1=NN(C(=O)CCc2ccccc2O)C(O)(C(F)(F)F)C1 (stereo not drawn) | -5.78% |
| CCc1ccc2c(c1)C1(NN=C(c3ccccc3)S1)C(=O)N2 (stereo not drawn) | 25.3% (active) |
| O=C(CCCOc1ccccc1)NCc1ccco1 | 9.17% |
| CC(=O)Nc1ccc(NC(=O)COc2ccc(S(=O)(=O)NC(C)c3ccccc3)cc2)cc1 (stereo not drawn) | -6.49% |
